Compound activity from PubChem.
An excerpt weighted towards active compounds, which were near 1.8% of everything screened.
RGS4 inh: inhibitors of human regulator of G protein signaling 4; P49798; Transcreener GDP fluorescence polarization, RGS4-accelerated GTP hydrolysis; Potency, µM (titrated, usually from 114 µM), for inactives: top-dose activity change, negative = inhibition, usual class: inhibitors; actives 0.039% (n = 390,000); note: % is set by controls: 0 for no effect and ±100 for the full control effect; nearly all actives have a fitted effect of over 75% in size
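MLSMR compounds (23 nl, pin-transferred) preincubated 10 min at room temperature with a 500nM (2x) first reagent, then RGS4 at 900nM (2x) plus Transcreener GDP mix added; fluorescence polarization (620/688 nm) read before and after 90 min at 30 °C.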
KAT2A inh: inhibitors of human GCN5L2 histone acetyltransferase | GCN5L2 HAT assay, ThioGlo1 CoA-SH fluorescence | Potency, µM (doses to about 58.9 µM), inactives show at the highest dose activity change, negative = inhibition, most hits filed as inhibitors | actives 0.21% (n = 390,000) | AID 504327; note: % is set by controls: 0 for no effect and ±100 for the full control effect
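Enzyme at 20nM final was mixed with library compounds for 15 min at room temperature. Peptide H3(1-25) at 75uM, acetyl-CoA at 70uM and ThioGlo1 at 50uM were then added. Plates were read immediately and after 20 min (Ex340nm/Em540nm).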
PTHR1 agonist: activates the human parathyroid hormone receptor PTHR1. HEK293 GP2 PTHR1 cells, GloSensor cAMP luminescence, 1 h. Potency, µM (doses to about 115 µM), inactives show at the top dose activation, usual class: activators. actives 0.075% (n = 410,000); note: nearly all actives have a fitted effect of over 55% in size
Target sequence (Q03431 whole entry, looked up): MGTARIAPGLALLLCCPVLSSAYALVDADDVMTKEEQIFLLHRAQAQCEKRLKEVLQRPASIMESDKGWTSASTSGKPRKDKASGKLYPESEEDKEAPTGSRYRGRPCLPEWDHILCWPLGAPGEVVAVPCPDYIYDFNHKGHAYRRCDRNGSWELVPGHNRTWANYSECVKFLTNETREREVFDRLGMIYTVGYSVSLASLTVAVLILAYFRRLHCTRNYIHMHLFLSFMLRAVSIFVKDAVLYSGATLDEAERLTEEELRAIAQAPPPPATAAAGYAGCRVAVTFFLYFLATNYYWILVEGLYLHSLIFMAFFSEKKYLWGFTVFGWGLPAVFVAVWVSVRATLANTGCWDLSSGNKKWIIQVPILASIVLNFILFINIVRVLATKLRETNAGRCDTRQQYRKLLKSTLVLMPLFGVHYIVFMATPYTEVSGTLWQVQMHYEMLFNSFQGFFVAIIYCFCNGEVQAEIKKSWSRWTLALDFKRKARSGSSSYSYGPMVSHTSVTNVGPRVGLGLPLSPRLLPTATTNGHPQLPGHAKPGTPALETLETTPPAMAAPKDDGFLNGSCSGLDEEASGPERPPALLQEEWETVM
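HEK-293-derived GP2 cells expressing PTHR1 and a GloSensor cAMP reporter, 3,000/well, plated overnight, given luciferin plus IBMX (each 0.5 mM as added) for 1 h at 37 °C, then compound for 1 h at 37 °C. Luminescence was read after 15 min at room temperature.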
GLP1R cytotox: cytotoxicity counter-screen for GLP-1 receptor inverse agonists | Potency, µM (top dose mostly 38.3 µM), for inactives: at the top dose activity change, negative = inhibition, hits mostly inhibitors | HEK293 cAMP-luciferase reporter cells, luminescence, 24 h | actives 0.13% (n = 410,000);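 note: loss of luciferase light is scored as toxicity; % is set by controls: 0 for no effect and ±100 for the full control effect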
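Quantitative HTS format, 1536 wells, 200 cells/uL seeded. Compounds: 23 nL, 24 h, 37 °C. Detection: luciferase reagent, luminescence at 12 min RT; decreased signal taken as cytotoxic.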
GLP-1R inv ag: acts as inverse agonist at human GLP-1 receptor | AID 624417 | Potency, µM (titrated, usually from 38.3 µM), for inactives: top-dose activity change, negative = inhibition, most hits filed as inhibitors | actives 1.6% (n = 410,000) | HEK293 GLP-1R CRE-luciferase, luminescence, 24 h; GLP-1R form is constitutively active; note: % is set by controls: 0 for no effect and ±100 for the full control effect; nearly all actives have a fitted effect of over 55% in size
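Inverse agonism was detected as reduced cAMP-driven luciferase luminescence after 24 h compound treatment. The cells were HEK293 clones expressing constitutively active human GLP-1R with the reporter. Reporter-only and GPR119 cell lines served as counterscreen controls.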
GLP1R ag: agonists of human GLP-1 receptor | HEK293 GLP-1R CRE-luciferase, luminescence, 4-6 h; cells express a hypersensitive GLP-1R form | P43220 | AID 624172 | Potency, µM (titrated, usually from 45.6 µM), for the others: top-dose activation, usual class: activators | actives 0.007% (n = 380,000); note: % of control where 0% means no effect
Starred values were filed as active, the others as inactive; [ ] = remark or other dose. Calls come from the whole dose curve; as a rule, active = well fitted curve in the direction sought with a large enough effect; inconclusive = small, poorly fitted or top-dose-only effect, or another doubt; inactive = no such curve, though single readings can be large; an effect the other way counts as inactive or inconclusive. Potency is the fitted concentration of half-maximal effect.

For COc1cc(CNCCc2ccccc2)cc(Br)c1OCC(=O)Nc1ccccc1C the results were RGS4 inh 10%[56.9 µM], KAT2A inh -12%, PTHR1 agonist -1%, GLP1R cytotox inconclusive, GLP-1R inv ag 7.9µM* and GLP1R ag -1%.
Screening O=C(c1ccccc1)c1ccccc1C(=O)c1ccccc1 returned RGS4 inh 9%, KAT2A inh inconclusive, PTHR1 agonist -22%, GLP1R cytotox 46%, GLP-1R inv ag 8.9µM* and GLP1R ag 18%.
Screening CCc1cccc(NC(c2nnc(-c3ccccc3)o2)c2ccc(F)cc2Cl)c1 (stereo not given) returned RGS4 inh inconclusive, KAT2A inh -22%, PTHR1 agonist inactive, GLP1R cytotox 2% and GLP-1R inv ag 6.3µM*.
For Cc1ccc(OCCCCCCN2CCNCC2)c(Br)c1 the results were RGS4 inh 18%, PTHR1 agonist inactive, GLP1R cytotox inconclusive, GLP-1R inv ag 2.8µM* and GLP1R ag -3%.
C=C(c1ccc(C(=O)O)cc1)c1cc2c(cc1C)C(C)(C)CCC2(C)C was read as KAT2A inh 6.3µM* and GLP1R ag -2%.
Screening COc1ccc(C(=O)N2CCc3cc4c(cc3C2C)OCCCO4)cc1 (stereo not given) returned RGS4 inh 7%, KAT2A inh -12%, PTHR1 agonist -32%, GLP1R cytotox -9%, GLP-1R inv ag inconclusive and GLP1R ag 9%.
Screening COCCCN=C(c1ccco1)n1c(=S)nc(-c2ccco2)n(CCCOC)c1=S returned RGS4 inh inconclusive, KAT2A inh inconclusive, PTHR1 agonist -32%, GLP1R cytotox -2%, GLP-1R inv ag 25% and GLP1R ag 13%.
CCOc1nc(NC2CCCCC2)nc(NC(C)(C)C)n1 was read as RGS4 inh -12%, KAT2A inh -7%, PTHR1 agonist -15%[57.5 µM], GLP1R cytotox 4%, GLP-1R inv ag 5.6µM* and GLP1R ag 1%.
For COc1cc(NC(=O)CSc2ncnc3scc(-c4ccccc4)c23)c(C(=O)O)cc1OC the results were RGS4 inh -22%, KAT2A inh 0%, PTHR1 agonist inactive, GLP1R cytotox 16%, GLP-1R inv ag 9% and GLP1R ag -4%.
CCOC(=O)c1ccc(NC(=O)c2oc3c(c2C)-c2nn(Cc4ccccc4Cl)cc2CC3)cc1 was read as RGS4 inh 17%, KAT2A inh -6%, PTHR1 agonist -42%, GLP1R cytotox -6% and GLP-1R inv ag inconclusive.
Screening CCCCCCCCCCCC returned KAT2A inh 12%.
Screening Cc1cc(NC(=O)CSc2nc3c(sc4ccccc43)c(=O)n2CCc2ccccc2)n[nH]1 returned RGS4 inh -5%, KAT2A inh -4%, PTHR1 agonist inactive, GLP1R cytotox 6%, GLP-1R inv ag 8% and GLP1R ag -10%.
`Cc1cccc(C(=O)O/N=C(\N)c2ccccn2)c1` gave RGS4 inh -4%, KAT2A inh 1%, PTHR1 agonist -26%, GLP1R cytotox inconclusive, GLP-1R inv ag 2µM* and GLP1R ag -3%.
For CC(=O)N/N=C/c1ccc([N+](=O)[O-])o1 the results were KAT2A inh -15% and GLP1R ag -5%.
Screening COc1ccc(C(C(=O)NCc2ccccc2)n2c(=O)c(-c3ccco3)nc3ccccc32)cc1 (stereo not given) returned PTHR1 agonist -21%, GLP1R cytotox -17% and GLP-1R inv ag inconclusive.
For O=C(c1ccc2c(c1)OCCO2)N1CCN(c2nc(-c3cccs3)nc3ccccc23)CC1 the results were RGS4 inh -11%.
`S=C1NCCc2ccccc2C1c1ccccc1Cl` (stereo not given) gave RGS4 inh 15%, KAT2A inh -4%, PTHR1 agonist inactive, GLP1R cytotox inconclusive, GLP-1R inv ag inconclusive and GLP1R ag -6%.
Screening COc1ccc(OC)c(C2CC(=O)N3CN(c4ccccc4)CSC3=C2C#N)c1 (stereo not given) returned RGS4 inh inconclusive, KAT2A inh 28µM*, PTHR1 agonist -18%, GLP1R cytotox 8%, GLP-1R inv ag -3% and GLP1R ag 10%.
Screening O=[N+]([O-])c1ccc(-c2cnc(SCc3ccccc3Cl)[nH]2)cc1 returned RGS4 inh -6%, KAT2A inh inconclusive, PTHR1 agonist -23%[57.5 µM], GLP1R cytotox -7%, GLP-1R inv ag 10µM* and GLP1R ag -7%.
`O=C(N/N=C1\CCCc2ccccc21)c1cccc([N+](=O)[O-])c1` gave RGS4 inh -12%, KAT2A inh 32µM*, PTHR1 agonist -54%, GLP1R cytotox -17%, GLP-1R inv ag -1% and GLP1R ag 5%.
CN(C)c1cccc(F)c1C(=O)NC(=O)Nc1ccc(Cl)cc1 was read as RGS4 inh -5%, PTHR1 agonist -12%, GLP1R cytotox inconclusive, GLP-1R inv ag 8.9µM* and GLP1R ag -1%.
`O=C(O)c1ccccc1-c1ccccc1C(=O)NNc1ccccc1` gave RGS4 inh -5%, KAT2A inh -4%, PTHR1 agonist inactive, GLP1R cytotox -8%, GLP-1R inv ag 2.2µM* and GLP1R ag -3%.
For C=CCNC(=S)Nc1sc2c(c1C(=O)OCC)CC(C)(CC)OC2 (stereo not given) the results were RGS4 inh -36%, KAT2A inh -8%, PTHR1 agonist -5%, GLP1R cytotox 10µM*, GLP-1R inv ag -3% and GLP1R ag 1%.
`CCSc1ncc(/C=N/Nc2ccccc2)n1C` gave RGS4 inh -35%[11.4 µM], KAT2A inh 3%, PTHR1 agonist -3%, GLP1R cytotox inconclusive, GLP-1R inv ag 3.5µM* and GLP1R ag 14%.
Cc1ccc2sc(N(CCN(C)C)C(=O)c3ccc(S(=O)(=O)N4CC(C)OC(C)C4)cc3)nc2c1C (stereo not given) was read as RGS4 inh 0%, KAT2A inh 2%, PTHR1 agonist inactive, GLP1R cytotox -11%, GLP-1R inv ag inconclusive and GLP1R ag -1%.
For O=c1cc(O)n(C2CCCCCC2)c(=O)[nH]1 the results were RGS4 inh inconclusive, KAT2A inh 9%, PTHR1 agonist inactive, GLP1R cytotox 1%, GLP-1R inv ag -5% and GLP1R ag -4%.
